Among the data in PubChem BioAssay are activity remaining values, retold here.

Values joined by “and” are separate entries in the source; they are usually repeats but may differ in a detail not shown here. Equal values may be shown once. Where a name gives a salt, the structure may show the parent alone. Values without a mark were called inactive. The rule behind the calls is not given here. Residues, ends and D or L forms follow the SMILES beside them. *: point of attachment. Tfa = O=C(C(F)(F)F)*

The subject of the experiment is Aerobactin synthetase IucA (Klebsiella pneumoniae hvKP1). Nature of the experiment: IucA enzyme inhibition, primary screen, biochemical, Spectrum library (AID 1346200).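 Note: 100% = wells without compound and 0% = wells lacking enzyme.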 The settings on record: malachite green pyrophosphate, A620, at 8 µM, stronger effect = lower value.
`CC1(C)C[C@@H](O)[C@]2(C)CC[C@]3(C)C(=CCC4[C@@]5(C)CC[C@H](O)[C@](C)(CO)C5CC[C@]43C)[C@@H]2C1` (stereo not given in full): the activity remaining is 100%.

As to `COc1ccc2c(c1)CCC1C2CC[C@@]2(C)C1CC[C@@H]2O` (stereo not given in full), the activity remaining was 111%.

As to `CCCCCCCC/C=C/CCCCCCCCOP(=O)([O-])OCC[N+](C)(C)C`, the activity remaining is 96.1%.

Turning to `COc1c(-c2coc3cc4c(cc3c2=O)CC(OC(C)=O)C(C)(C)O4)ccc2c1C=CC(C)(C)O2` (stereo not given), the activity remaining was 103%.

In the case of `C[C@@H]1O[C@@H](O[C@H]2[C@H](Oc3cc(O)c4c(=O)cc(-c5ccc(O)cc5)oc4c3)O[C@H](CO)[C@@H](O)[C@@H]2O)[C@H](O)[C@H](O)[C@H]1O`, the activity remaining was 90.6%.

With `NC[C@H]1O[C@H](O[C@H]2C(O[C@@H]3O[C@H](CO)[C@@H](O)[C@H]3O)[C@@H](O)[C@H](N)C[C@@H]2N)[C@H](N)[C@@H](O)[C@@H]1O` (stereo not given in full), the activity remaining is 123%.

On to `O=c1cc(-c2ccccc2)oc2cc(O)cc(O)c12`, for which the activity remaining is 118% and 119%.

For `CC(C)C(NC(=O)C(Cc1ccc(O)cc1)NC(=O)C(NC(=O)C(F)(F)F)C(C)C)C(=O)O` (stereo not drawn) (Tfa-Val-Tyr-Val-OH; configuration not given here), the activity remaining is 105%.

For `Cc1nnc(NS(=O)(=O)c2ccc(N)cc2)s1`, the activity remaining was 113%.

For the compound `CO[C@@H]1[C@@H](OC(N)=O)[C@@H](O)[C@H](Oc2ccc3c(O)c(NC(=O)c4ccc(O)c(CC=C(C)C)c4)c(=O)oc3c2C)OC1(C)C`, the activity remaining was 129%.

In the case of `Cc1cccc2c3c(ccc12)C1=C(C(=O)C3=O)C(C)CO1` (stereo not given), the activity remaining was 114%.

Consider `COC(=O)C[C@@H]1C2(C)C(=O)[C@@H](CC3=C4CC(=O)O[C@@H](c5ccoc5)[C@]4(C)CCC32)[C@H](OC(C)=O)C1(C)C` (stereo not given in full), for which the activity remaining was 112%.

For `COC1C(O)C(O[C@H]2CC[C@]3(C=O)C4C(CC[C@]3(O)C2)[C@@]2(O)CC[C@H](C3=CC(=O)OC3)[C@@]2(C)C[C@H]4OC(C)=O)OC(C)C1OC(C)=O` (stereo not given in full), the activity remaining is 122%.

Take `CC(=O)OC(C)(C)[C@@H]1Cc2cc3ccc(=O)oc3cc2O1`: the activity remaining is 95.5%.

On to `O=C(O)CCCCCCCCCCCCC1C=CCC1` (stereo not given), for which the activity remaining is 118%.

With `C=C(C)C1Cc2c(ccc(C(=O)O)c2O)O1` (stereo not given), the activity remaining was 120%.

`CC(=O)OC1CCC23CC1(C)CCC2C(C)(C)CC3OC(C)=O` (stereo not given): the activity remaining was 105%.

With `COc1cc(C(=O)NCCCCCC(=O)O)cc(OC)c1OC`, the activity remaining was 120%.

As to `N[C@@H](C(=O)O)[C@@H](O)[C@H](O)[C@H](O)CO`, the activity remaining is 120%.

`COc1ccc2c(c1OC)C(=O)O[C@H]2[C@H]1c2c(cc3c(c2OC)OCO3)CCN1C`: the activity remaining was 116%.

In the case of `Cc1cc(-c2ccccc2)nnc1NCCN1CCOCC1`, the activity remaining was 110%.

`NC(=NCCC[C@H](N)C(=O)O)NC(CCC(=O)O)C(=O)O` (stereo not given in full): the activity remaining is 107%.

In the case of `O=C(O)c1cc(=O)c(O)c2c(O)c(O)c(O)cc2c1`, the activity remaining is 104%.

With `COc1ccccc1OCC(O)CO` (stereo not given), the activity remaining was 94.5%.

On to `COc1cccc(OC)c1C(=O)N[C@@H]1C(=O)N2[C@@H]1SC(C)(C)[C@@H]2C(=O)O`, for which the activity remaining was 85.9%.

Consider `C[C@]12C=CC(=O)C=C1CCC1C2[C@@H](O)C[C@@]2(C)C1CC[C@]2(O)C(=O)COP(=O)(O)O` (stereo not given in full), for which the activity remaining was 117%.

As to `CN[C@@H]1[C@H](O)[C@H](NC)[C@H]2O[C@@]3(O)C(=O)C[C@@H](C)O[C@H]3O[C@@H]2[C@H]1O`, the activity remaining was 108%.

With `CC(=O)O[C@@H]1c2c(ccc3ccc(=O)oc23)OC(C)(C)[C@@H]1OC(=O)CC(C)C`, the activity remaining is 103%.

Consider `CC1=C(C(=O)O)N2C(=O)[C@@H](NC(=O)[C@H](N)C3=CCC=CC3)C2SC1` (stereo not given in full), for which the activity remaining is 103%.

In the case of `COc1ccc(-c2coc3cc(O)cc(O)c3c2=O)cc1`, the activity remaining was 98.7%.

On to `CCCCCC1C(=O)CCC1CC(=O)O` (stereo not given), for which the activity remaining was 93.2%.

`CC(C)CCCC(C)[C@H]1CCC2C3CC[C@H]4CC(=O)CC[C@]4(C)C3CC[C@@]21C` (stereo not given in full): the activity remaining is 102%.

As for `CC(=O)O[C@H]1CC[C@@]2(C)C(=CC(=O)C3C4CCC(C(C)CCCC(C)C)[C@@]4(C)CCC32)C1` (stereo not given in full), the activity remaining was 123%.

Regarding `CC1O[C@@H](Oc2c(-c3ccc(O)c(O)c3)oc3cc(O)cc(O)c3c2=O)[C@H](O)[C@H](O)[C@H]1O` (stereo not given in full), the activity remaining was 111%.

`CS(=O)(=O)OCCCCOS(C)(=O)=O`: the activity remaining was 79.2%.

Regarding `CCN(CC)CCNC(=O)c1cc(Br)c(N)cc1OC`, the activity remaining was 109%.

`COC(=O)N/N=C/c1c[n+]([O-])c2ccccc2[n+]1[O-]`: the activity remaining was 109%.

For `CN1C(C(=O)Nc2ccccn2)=C(O)c2sccc2S1(=O)=O`, the activity remaining was 82.2%.

`CC(O)(P(=O)(O)O)P(=O)(O)O`: the activity remaining was 119%.

Regarding `CCCCCN=C(N)N/N=C/c1c[nH]c2ccc(OC)cc12`, the activity remaining is 108%.
